From the supplement of paper PMC6411743 come the findings set out here.

Compound in the experiment: Nc1ncnc2c1ncn2[C@@H]1O[C@H](COP(=O)(O)OP(=O)(O)NP(=O)(O)O)[C@@H](O)[C@H]1O [adenylyl imidodiphosphate]
In words: NP40-soluble protein abundance relative to vehicle (solubility fold change) (ratio); higher = more soluble protein in presence of AMP-PNP. The gist of the method: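 Values are fold changes against the detergent-processed vehicle, based on vsn-normalised intensities. Jurkat crude lysate was treated at eight concentrations from 0.1 to 10 mM (10 min at room temperature, then 3 min at 37 °C), solubilised with 0.8% NP40 and benzonase, ultracentrifuged and analysed by TMT-labelled LC-MS/MS over three independent experiments.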

± gives the standard deviation of the averaged measurements. The full data set covers some 6,200 targets. This sample favours those with the largest changes.

Sequence of UniProt P43243 (P43243 whole entry, one chain of several): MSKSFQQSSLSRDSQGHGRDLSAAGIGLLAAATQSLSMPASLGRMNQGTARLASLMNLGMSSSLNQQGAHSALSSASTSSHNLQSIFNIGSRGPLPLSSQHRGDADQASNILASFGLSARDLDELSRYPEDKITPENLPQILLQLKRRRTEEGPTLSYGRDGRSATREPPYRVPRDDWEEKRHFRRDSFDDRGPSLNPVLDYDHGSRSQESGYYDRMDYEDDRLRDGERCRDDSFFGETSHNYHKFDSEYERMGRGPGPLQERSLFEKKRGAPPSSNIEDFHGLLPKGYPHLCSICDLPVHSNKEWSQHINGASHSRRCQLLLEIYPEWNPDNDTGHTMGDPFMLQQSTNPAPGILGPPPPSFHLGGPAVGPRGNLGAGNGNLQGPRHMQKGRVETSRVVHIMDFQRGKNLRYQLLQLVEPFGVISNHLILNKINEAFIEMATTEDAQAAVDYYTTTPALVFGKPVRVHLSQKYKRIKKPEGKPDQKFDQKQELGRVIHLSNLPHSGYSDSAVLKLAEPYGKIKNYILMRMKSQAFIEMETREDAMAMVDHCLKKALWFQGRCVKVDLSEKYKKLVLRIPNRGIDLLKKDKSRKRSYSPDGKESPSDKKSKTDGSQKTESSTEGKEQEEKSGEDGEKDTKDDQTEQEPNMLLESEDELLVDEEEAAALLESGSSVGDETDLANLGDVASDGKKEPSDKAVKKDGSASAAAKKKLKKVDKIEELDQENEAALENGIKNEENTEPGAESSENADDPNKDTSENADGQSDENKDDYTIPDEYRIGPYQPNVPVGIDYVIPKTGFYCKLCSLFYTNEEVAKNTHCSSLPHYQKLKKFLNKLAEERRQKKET
Sequence of UniProt Q9UIF9 (Q9UIF9 whole entry, one chain of several): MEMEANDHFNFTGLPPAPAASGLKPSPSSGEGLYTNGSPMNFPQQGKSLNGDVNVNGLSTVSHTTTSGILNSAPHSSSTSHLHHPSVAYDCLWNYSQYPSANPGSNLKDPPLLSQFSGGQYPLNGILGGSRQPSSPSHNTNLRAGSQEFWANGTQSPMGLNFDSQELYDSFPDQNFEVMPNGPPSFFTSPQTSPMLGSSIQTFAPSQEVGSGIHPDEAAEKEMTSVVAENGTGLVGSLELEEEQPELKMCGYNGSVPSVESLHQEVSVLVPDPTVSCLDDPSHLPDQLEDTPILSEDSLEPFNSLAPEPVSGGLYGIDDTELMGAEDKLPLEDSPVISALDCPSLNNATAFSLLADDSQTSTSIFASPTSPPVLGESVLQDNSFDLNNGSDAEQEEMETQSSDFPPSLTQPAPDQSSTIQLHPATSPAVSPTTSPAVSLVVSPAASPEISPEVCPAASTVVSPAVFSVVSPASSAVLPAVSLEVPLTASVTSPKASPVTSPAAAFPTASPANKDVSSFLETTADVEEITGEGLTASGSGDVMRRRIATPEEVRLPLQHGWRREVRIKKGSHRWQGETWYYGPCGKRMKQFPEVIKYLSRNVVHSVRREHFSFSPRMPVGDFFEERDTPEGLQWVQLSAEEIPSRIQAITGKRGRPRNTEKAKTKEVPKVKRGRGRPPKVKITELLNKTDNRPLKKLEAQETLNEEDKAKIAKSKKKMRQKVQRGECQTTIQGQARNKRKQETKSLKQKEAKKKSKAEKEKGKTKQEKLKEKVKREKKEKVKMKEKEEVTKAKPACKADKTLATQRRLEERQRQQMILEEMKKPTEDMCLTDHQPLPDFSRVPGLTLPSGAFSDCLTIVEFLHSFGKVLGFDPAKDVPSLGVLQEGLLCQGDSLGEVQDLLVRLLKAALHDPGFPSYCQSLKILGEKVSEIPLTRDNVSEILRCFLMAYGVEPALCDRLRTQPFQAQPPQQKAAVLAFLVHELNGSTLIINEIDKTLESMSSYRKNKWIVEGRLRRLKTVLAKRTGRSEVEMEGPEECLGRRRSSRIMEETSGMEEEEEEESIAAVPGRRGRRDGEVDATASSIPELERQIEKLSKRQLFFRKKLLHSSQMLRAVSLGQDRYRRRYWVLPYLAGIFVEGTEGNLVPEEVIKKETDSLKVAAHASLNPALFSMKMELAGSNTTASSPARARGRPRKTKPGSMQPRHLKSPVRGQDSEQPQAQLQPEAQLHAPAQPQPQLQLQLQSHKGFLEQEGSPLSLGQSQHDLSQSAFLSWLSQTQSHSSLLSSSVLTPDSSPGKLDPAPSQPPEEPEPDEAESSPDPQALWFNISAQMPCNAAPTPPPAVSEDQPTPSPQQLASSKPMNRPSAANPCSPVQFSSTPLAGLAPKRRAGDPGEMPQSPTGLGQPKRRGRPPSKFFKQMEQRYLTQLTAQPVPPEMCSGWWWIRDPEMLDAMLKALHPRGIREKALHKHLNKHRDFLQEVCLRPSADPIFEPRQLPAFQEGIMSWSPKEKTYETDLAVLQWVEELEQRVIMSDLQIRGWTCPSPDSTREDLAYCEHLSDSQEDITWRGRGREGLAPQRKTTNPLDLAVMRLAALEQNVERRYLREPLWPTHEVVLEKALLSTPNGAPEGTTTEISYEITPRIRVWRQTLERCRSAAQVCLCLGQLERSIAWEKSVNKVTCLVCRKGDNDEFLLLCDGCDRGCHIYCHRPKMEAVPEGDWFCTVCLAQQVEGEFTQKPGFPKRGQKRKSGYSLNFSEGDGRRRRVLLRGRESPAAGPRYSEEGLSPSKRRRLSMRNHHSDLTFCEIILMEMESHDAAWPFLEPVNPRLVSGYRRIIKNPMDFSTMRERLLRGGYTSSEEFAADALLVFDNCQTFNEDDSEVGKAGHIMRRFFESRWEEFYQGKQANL
Sequence of UniProt Q9UHB6 (Q9UHB6 whole entry, one chain of several): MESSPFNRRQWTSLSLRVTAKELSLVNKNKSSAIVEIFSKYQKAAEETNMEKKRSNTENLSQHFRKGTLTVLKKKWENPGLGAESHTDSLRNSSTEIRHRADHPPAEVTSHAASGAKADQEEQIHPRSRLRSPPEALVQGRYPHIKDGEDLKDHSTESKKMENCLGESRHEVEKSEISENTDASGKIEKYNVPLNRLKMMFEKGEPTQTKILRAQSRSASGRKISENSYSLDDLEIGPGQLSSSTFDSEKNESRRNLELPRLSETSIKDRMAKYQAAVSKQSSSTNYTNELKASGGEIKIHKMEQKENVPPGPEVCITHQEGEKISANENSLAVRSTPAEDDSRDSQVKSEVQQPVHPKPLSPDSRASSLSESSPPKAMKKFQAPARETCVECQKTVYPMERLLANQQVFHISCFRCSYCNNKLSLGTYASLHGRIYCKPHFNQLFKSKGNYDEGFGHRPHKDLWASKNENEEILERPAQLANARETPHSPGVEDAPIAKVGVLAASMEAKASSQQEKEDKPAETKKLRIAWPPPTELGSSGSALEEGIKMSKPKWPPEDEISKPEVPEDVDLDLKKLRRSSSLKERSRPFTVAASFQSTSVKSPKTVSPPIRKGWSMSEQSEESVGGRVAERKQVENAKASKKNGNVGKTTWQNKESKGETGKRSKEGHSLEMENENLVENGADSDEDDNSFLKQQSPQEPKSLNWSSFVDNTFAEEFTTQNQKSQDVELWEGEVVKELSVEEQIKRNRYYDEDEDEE
Sequence of UniProt O75264 (O75264 whole entry, one chain of several): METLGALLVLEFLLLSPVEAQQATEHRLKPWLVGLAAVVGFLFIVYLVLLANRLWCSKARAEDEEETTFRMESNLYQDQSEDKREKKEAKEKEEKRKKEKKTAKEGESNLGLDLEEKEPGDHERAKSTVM
Sequence of UniProt Q8TBC5 (Q8TBC5 whole entry, one chain of several): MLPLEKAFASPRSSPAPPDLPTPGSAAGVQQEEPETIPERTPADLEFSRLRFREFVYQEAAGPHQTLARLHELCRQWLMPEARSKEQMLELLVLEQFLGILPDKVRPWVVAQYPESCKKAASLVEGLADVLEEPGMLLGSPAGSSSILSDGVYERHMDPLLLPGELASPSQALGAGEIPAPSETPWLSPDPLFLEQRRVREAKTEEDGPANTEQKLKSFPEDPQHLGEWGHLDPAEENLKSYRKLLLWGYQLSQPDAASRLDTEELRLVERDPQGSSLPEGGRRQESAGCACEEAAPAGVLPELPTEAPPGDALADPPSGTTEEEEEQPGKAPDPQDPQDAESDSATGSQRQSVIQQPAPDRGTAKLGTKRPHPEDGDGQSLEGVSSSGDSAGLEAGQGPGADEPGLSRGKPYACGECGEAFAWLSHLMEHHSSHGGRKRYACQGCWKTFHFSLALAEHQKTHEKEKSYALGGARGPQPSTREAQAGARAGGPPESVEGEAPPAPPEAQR
Sequence of UniProt A6NDU8 (A6NDU8 whole entry): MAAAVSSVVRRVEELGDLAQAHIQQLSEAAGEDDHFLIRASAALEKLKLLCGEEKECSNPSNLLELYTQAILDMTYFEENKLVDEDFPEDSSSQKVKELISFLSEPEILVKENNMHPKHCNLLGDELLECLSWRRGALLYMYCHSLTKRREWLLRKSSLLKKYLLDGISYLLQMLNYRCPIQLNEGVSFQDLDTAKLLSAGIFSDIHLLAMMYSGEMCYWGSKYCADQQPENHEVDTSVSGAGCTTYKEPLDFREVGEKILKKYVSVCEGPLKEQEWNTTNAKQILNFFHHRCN
Sequence of UniProt O43633 (O43633 whole entry): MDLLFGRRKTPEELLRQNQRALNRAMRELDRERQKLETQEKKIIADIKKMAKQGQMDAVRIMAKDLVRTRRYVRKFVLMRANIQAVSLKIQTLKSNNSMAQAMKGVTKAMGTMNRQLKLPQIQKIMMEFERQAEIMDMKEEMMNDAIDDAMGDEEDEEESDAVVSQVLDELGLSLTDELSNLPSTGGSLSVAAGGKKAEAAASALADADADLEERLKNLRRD
Sequence of UniProt O43765 (O43765 whole entry): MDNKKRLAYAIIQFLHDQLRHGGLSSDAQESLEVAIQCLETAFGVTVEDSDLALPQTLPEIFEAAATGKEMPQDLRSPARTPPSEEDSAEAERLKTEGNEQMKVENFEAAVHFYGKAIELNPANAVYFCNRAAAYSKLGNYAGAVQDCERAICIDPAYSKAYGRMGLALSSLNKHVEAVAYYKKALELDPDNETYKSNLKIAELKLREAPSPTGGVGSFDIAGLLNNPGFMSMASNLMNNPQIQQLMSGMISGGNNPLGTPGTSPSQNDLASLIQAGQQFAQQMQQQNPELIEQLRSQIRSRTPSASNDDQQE

For the target C5orf51 (UniProt A6NDU8), the NP40-soluble protein abundance runs as follows: (concentration: 1mM) 1.04 ± 0.014; (concentration: 2mM) 1.03 ± 0.025; (concentration: 4mM) 1.01 ± 0.025; (concentration: 6mM) 0.9735 ± 0.0065; (concentration: 8mM) 0.953 ± 0.017; (concentration: 10mM) 0.95 ± 0.05.
Take A8MXP9|P43243 (UniProt P43243): the NP40-soluble protein abundance runs as follows: (concentration: 1mM) 1.03 ± 0.033; (concentration: 2mM) 1.07 ± 0.016; (concentration: 4mM) 1.05 ± 0.016; (concentration: 6mM) 1.07 ± 0.042; (concentration: 8mM) 1.08 ± 0.025; (concentration: 10mM) 1.1 ± 0.028.
Consider F8VQE1|Q9UHB6|Q9UHB6-2 (UniProt Q9UHB6), for which the NP40-soluble protein abundance came out at 1.17 ± 0.073 (concentration: 1mM); 1.28 ± 0.2 (concentration: 2mM); 1.33 ± 0.12 (concentration: 4mM); 1.39 ± 0.18 (concentration: 6mM); 1.37 ± 0.17 (concentration: 8mM); 1.58 ± 0.21 (concentration: 10mM).
With UniProt A3KMH1|A3KMH1-3, the NP40-soluble protein abundance was 0.93 ± 0.024 (concentration: 1mM); 0.858 ± 0.098 (concentration: 2mM); 0.933 ± 0.025 (concentration: 4mM); 0.874 ± 0.035 (concentration: 6mM); 0.879 ± 0.017 (concentration: 8mM); 0.8557 ± 0.0057 (concentration: 10mM).
SGTA (UniProt O43765): the NP40-soluble protein abundance amounted to 1.03 ± 0.052 (concentration: 1mM); 1.15 ± 0.079 (concentration: 2mM); 0.99 ± 0.03 (concentration: 4mM); 1.01 ± 0.037 (concentration: 6mM); 0.943 ± 0.054 (concentration: 8mM); 1.02 ± 0.085 (concentration: 10mM).
Consider “A0A0C4DG78|M0R3C6|Q8TBC5|Q8TBC5-2|Q8TBC5-3|Q8TBC5-4 (UniProt Q8TBC5)”, for which the NP40-soluble protein abundance is, setting by setting: (concentration: 1mM) 1 ± 0.012; (concentration: 2mM) 1.02 ± 0.03; (concentration: 4mM) 0.984 ± 0.028; (concentration: 6mM) 1.016 ± 0.003; (concentration: 8mM) 1.002 ± 0.0089; (concentration: 10mM) 1.02 ± 0.011.
Take “F8VU39|J3KPG5|Q9UIF9|Q9UIF9-2|Q9UIF9-3 (UniProt Q9UIF9)”: the NP40-soluble protein abundance amounted to 1 ± 0.015 (concentration: 1mM); 0.9926 ± 0.0061 (concentration: 2mM); 1.023 ± 0.0073 (concentration: 4mM); 1.02 ± 0.039 (concentration: 6mM); 1.01 ± 0.014 (concentration: 8mM); 1.03 ± 0.037 (concentration: 10mM).
Turning to F8VUY8|Q96QD8 (UniProt Q96QD8), the NP40-soluble protein abundance amounted to 1 ± 0.015 (concentration: 1mM); 1.07 ± 0.091 (concentration: 2mM); 1 ± 0.022 (concentration: 4mM); 0.967 ± 0.022 (concentration: 6mM); 0.988 ± 0.014 (concentration: 8mM); 0.989 ± 0.02 (concentration: 10mM).
Consider UniProt O75037|O75037-2, for which the NP40-soluble protein abundance came to 1.03 ± 0.042 (concentration: 1mM); 1.06 ± 0.018 (concentration: 2mM); 1.04 ± 0.05 (concentration: 4mM); 1.01 ± 0.04 (concentration: 6mM); 1 ± 0.032 (concentration: 8mM); 1.04 ± 0.052 (concentration: 10mM).
As to CHMP2A (UniProt O43633), the NP40-soluble protein abundance reads like this: (concentration: 1mM) 0.949 ± 0.013; (concentration: 2mM) 1.02 ± 0.094; (concentration: 4mM) 0.936 ± 0.021; (concentration: 6mM) 0.966 ± 0.043; (concentration: 8mM) 0.971 ± 0.031; (concentration: 10mM) 0.915 ± 0.078.
Consider J3KNV1|O60281 (UniProt O60281), for which the NP40-soluble protein abundance is 1.02 ± 0.034 (concentration: 1mM); 1.08 ± 0.024 (concentration: 2mM); 1.016 ± 0.0028 (concentration: 4mM); 0.966 ± 0.034 (concentration: 6mM); 0.968 ± 0.02 (concentration: 8mM); 0.985 ± 0.041 (concentration: 10mM).
K7EKM7 (UniProt O75264): the NP40-soluble protein abundance was 1 ± 0.035 (concentration: 1mM); 0.988 ± 0.015 (concentration: 2mM); 1 ± 0.038 (concentration: 4mM); 0.971 ± 0.032 (concentration: 6mM); 0.9753 ± 0.0085 (concentration: 8mM); 1.01 ± 0.014 (concentration: 10mM).
